# High-throughput results from PubChem.
# CASP6 VEID inh – inhibitors of human caspase-6. P55212. purified caspase-6, Z-VEID-R110 cleavage fluorescence. inhibition, % at 12.5 µM. 350,000 tested, 0.53% active. AID 686996;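 active = mean inhibition across replicates at least about 35%, with every replicate also reaching that limit, limit read from the data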
# Target sequence (P55212 24-179 limits assumed): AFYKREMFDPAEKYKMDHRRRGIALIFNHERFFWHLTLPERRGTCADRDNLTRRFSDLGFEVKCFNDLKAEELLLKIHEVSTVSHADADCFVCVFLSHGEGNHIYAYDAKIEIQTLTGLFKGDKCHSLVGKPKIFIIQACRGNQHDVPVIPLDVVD
# Target sequence (P55212 194-293 limits assumed): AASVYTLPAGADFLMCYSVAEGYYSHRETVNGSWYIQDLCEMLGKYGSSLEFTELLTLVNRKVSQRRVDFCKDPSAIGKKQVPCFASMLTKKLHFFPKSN
# NSD2 inh – NSD2 (human) methyltransferase inhibition; inhibition, % at 12.5 µM; AID 743445; 310,000 tested, 0.54% active; NSD2 peptide methylation, AlphaScreen, 120 min; in the data active = inhibition above about 50%
# N-glyco inh – blocks N-linked glycosylation in D54 reporter cells; reporter increase, % at 12.5 µM; AID 588692; 360,000 tested, 0.23% active; D54 ERlucT glycosylation luciferase reporter, 24 h; percent of 100 nM tunicamycin response;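 active = mean luciferase reporter signal, scaled so untreated is 0 and the glycosylation-blocking control 100, at or above a set limit in every replicate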;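 note: luciferase carries N-glycosylation sites so blocking glycosylation raises the light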
# CDK5 p35 inh – blocks human CDK5/p35 kinase activity; Q00535+Q15078; Recombinant CDK5/p35, ADP-Glo luminescence, 60 min; inhibition, % at 10 µM; 330,000 tested, 0.01% active;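 active = highest replicate inhibition of at least 50% and at least 75% of replicates reaching 50%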
# ALR inh – inhibitors of human sulfhydryl oxidase ALR. purified ALR, DTT oxidation, H2O2 HRP-luminol luminescence. inhibition, % (test concentration not listed). 290,000 tested, 3.8% active;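 active = mean replicate inhibition above about 79%, with every replicate also reaching it, limit read from the data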
# Target sequence (P55789 whole entry, looked up): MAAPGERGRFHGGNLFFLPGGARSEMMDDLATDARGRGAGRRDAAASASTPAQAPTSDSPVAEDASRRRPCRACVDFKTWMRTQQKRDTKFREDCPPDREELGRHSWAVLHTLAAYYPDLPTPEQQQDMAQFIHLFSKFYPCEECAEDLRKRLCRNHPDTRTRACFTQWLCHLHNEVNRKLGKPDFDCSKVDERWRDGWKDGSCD
# SUMO Mot1 rescue – blocks SUMOylation pathway, rescuing yeast Mot1-301 growth. S. cerevisiae Mot1-301 growth rescue, ATP luminescence, 38.5C; percent above DMSO median, 100 means doubled. growth rescue, % at 18.8 µM. 320,000 tested, 1% active. AID 2716;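 active = every valid replicate shows activation above 250% relative to neutral control wells; inactive = the rest, any valid replicate at or below 250%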
# Numbers stand for hits; . = inactive; ? = inconclusive; / = no result given. An excerpt weighted towards active compounds, which were near 3.9% of everything screened.
SMILES,CASP6 VEID inh,NSD2 inh,N-glyco inh,CDK5 p35 inh,ALR inh,SUMO Mot1 rescue
COc1ccc(NC(=O)c2ccc(-n3cccn3)nc2)c(OC)c1,/,.,.,.,.,.
Nc1ccc2c(c1)nc(Cc1ccccc1)n2CCO,.,.,.,.,97.0,.
CCOC(=O)c1nn(-c2ccc(C)c(C)c2)cc1O,/,.,.,.,97.3,.
COc1ccc(C(=O)c2c[nH]c(C(=O)NCCCn3ccnc3)c2)cc1,.,/,.,.,.,.
COc1cc(CNc2ncc(-c3ccc(Br)cc3)n2C)cc(OC)c1OC,.,.,.,.,91,.
COc1ccc(Nc2cc(C)c3ccc(O)cc3n2)cc1,.,.,.,.,99,.
C[C@H](CO)N1C[C@H](C)[C@@H](CN(C)Cc2ccc(C(=O)O)cc2)Oc2cc(C#CCC3CCCC3)ccc2S1(=O)=O,.,/,/,/,/,/
Fc1ccc(-c2csc(NC3=NCCC3)n2)cc1,.,.,.,.,97.4,.
COc1ccccc1NC(=O)N1CC[C@@H]2[C@@H](CO)N(C)c3ccc(-c4ccc(F)cc4)cc3[C@@H]21,.,/,/,/,/,/
O=C(CSc1ncnc2[nH]ncc12)Nc1cccc(Oc2ccccc2)c1,.,.,.,.,98,.
Cc1cccc(-c2cnn(-c3cccc([N+](=O)[O-])c3)c2N)c1,.,.,.,.,92.5,.
O=C(c1csc(Nc2cccc3ccccc23)n1)N1CCCC1,.,.,.,.,.,607
Cc1ccc2occ(/C=N/NC(=O)c3ccc(O)cc3)c(=O)c2c1,.,.,.,.,98,.
O=C(C[C@H]1CC[C@H]2[C@@H](COC[C@H](O)CN2C(=O)c2ccc(F)cc2)O1)N1CCOCC1,.,/,/,/,/,/
O=C(O)c1ccc(NC(=O)C2CCN(S(=O)(=O)c3ccc4c(c3)OCCO4)CC2)cc1,.,.,.,/,/,/
NC(=O)c1ccc(CSc2nc3ccccc3s2)cc1,.,.,.,.,92.2,.
O=C(CSc1ccc2c(c1)OCCO2)NCc1ccccc1,38,.,.,.,.,.
O=C(CSc1c2c(nc3ccccc13)CCCC2)NCc1ccco1,.,.,.,.,98.5,.
Cc1[nH]ncc1Nc1ccccc1C(C)C,.,/,.,/,/,/
Cc1ccc(S(=O)(=O)N[C@H]2CC[C@H](CCNC(=O)C3CCOCC3)O[C@@H]2CO)cc1,.,/,/,/,/,/
CCc1noc(C)c1C(=O)Nc1cc(Cl)ccc1N1CCCC1,.,.,.,.,99,.
O=C(C1CCN(S(=O)(=O)Cc2ccccc2)CC1)N1CCN(c2ncccn2)CC1,/,.,.,.,.,.
CCOC(=O)c1cnc(-c2ccccc2)[nH]c1=O,/,.,.,.,.,320
Cc1ccc(N2C(=O)Nc3ccccc3C2(O)C(=O)N2CCN(c3ccccn3)CC2)cc1C (stereo unspecified),.,.,29,.,.,.
CCC(=O)N[C@H]1CC[C@H](CC(=O)NCc2ccccc2OC)O[C@H]1CO,.,/,/,/,/,/
SMILES,CASP6 VEID inh,NSD2 inh,N-glyco inh,CDK5 p35 inh,ALR inh,SUMO Mot1 rescue
Nc1ccc(Oc2ccc(Br)cc2)cc1,/,.,.,.,.,.
Oc1c(C(c2ccccn2)N2CCCCC2)cc(Cl)c2cccnc12 (stereo unspecified),.,.,.,.,82.8,.
CC(Cl)C(=O)NN=C(c1ccccc1)c1ccccc1 (stereo unspecified),.,.,.,.,.,468
COc1ccc(NC(=O)N(C)C[C@@H]2Oc3ccc(NC(=O)Nc4c(C)noc4C)cc3CC(=O)N([C@@H](C)CO)C[C@H]2C)cc1,.,/,/,/,/,/
CCOc1cccc2cc(-c3csc(NC(=O)CCC(=O)NC4CCCC4)n3)c(=O)oc12,/,.,/,/,/,/
Nc1nnc(N2CCCCCC2)s1,/,.,.,.,.,.
O=[N+]([O-])c1ccc(O)c2cccnc12,.,.,.,.,.,.
Cn1c(N)c(N2CCN(c3ccccc3)CC2)c(=O)[nH]c1=O,.,.,.,.,98.4,.
COc1cccc(NC(=S)NNC(=O)CCn2cc([N+](=O)[O-])cn2)c1,.,.,.,.,83,.
CC(=O)Nc1ccc(SCc2c(C)noc2C)cc1,.,.,.,.,99,.
Cc1ccc(O)c(Nc2c3ccccc3nc3ccccc23)c1,.,.,.,.,99,.
C[C@H](O)C#Cc1cnc2c(c1)C(=O)N([C@@H](C)CO)C[C@H](C)[C@@H](CN(C)Cc1ccccn1)O2,.,/,/,/,/,/
COCCCNCCCCOc1ccc(Br)cc1Cl,.,.,.,/,.,280.0
O=C(CSc1nnc(CNC(=O)c2c(F)cccc2Cl)o1)Nc1ccc2c(c1)OCO2,.,/,.,.,97.1,.
Cc1cc(F)ccc1NCc1ccccc1[N+](=O)[O-],.,.,.,.,98.7,.
S=c1[nH]nc(-c2ccccn2)n1/N=C/c1ccc(-c2ccccc2Cl)o1,.,.,.,.,96.7,.
COc1ccc(Sc2nc(-c3ccccn3)ncc2OC)cc1,.,.,.,.,?,.
O=C(CCCC(=O)c1ccccc1)Nc1ccc(O)cc1,.,.,.,.,88.4,.
CC/C(=N\O)c1ccc(O)c(OC)c1,/,.,.,.,98.7,.
FC(F)(F)c1cc(-c2ccco2)nc(NCc2ccccc2)n1,/,.,.,.,98,.
CCCNC(=O)N(C)C[C@@H]1Oc2cc(C#CC3CC3)ccc2S(=O)(=O)N([C@H](C)CO)C[C@@H]1C,.,/,/,/,/,/
CCOCCCNC(=O)/C(C#N)=C/c1cc(Br)c(O)c(Br)c1,/,/,29.8,.,/,/
COc1cccc(-c2ccc([C@H]3[C@@H](CO)N(C(=O)Cc4ccncc4)[C@H]3C#N)cc2)c1,.,/,/,/,/,/
O=C(Nc1ccccc1N1CCOCC1)c1cc(F)cc(F)c1,.,.,.,.,/,.
O=C(Cn1ncc(Cl)c(Cl)c1=O)NC1CCCCC1,.,.,.,.,/,.
SMILES,CASP6 VEID inh,NSD2 inh,N-glyco inh,CDK5 p35 inh,ALR inh,SUMO Mot1 rescue
COCCCN1C(=O)c2[nH]nc(-c3cc(C)cc(C)c3O)c2C1c1ccc(O)c(OC)c1 (stereo unspecified),.,.,.,.,.,.
CC1(C(=O)O)CCC(C(=O)Nc2ccccc2O)C1(C)C (stereo unspecified),/,.,.,.,86.3,.
CC1CCN(C(=S)Nc2ccc(F)cc2)CC1,/,.,.,.,.,.
CCN(CC)C(=O)c1csc(Nc2cccc3ccccc23)n1,.,.,.,.,.,.
Cc1nc([N+](=O)[O-])c(Sc2nc3ccccc3[nH]2)n1Cc1ccccc1,.,.,.,.,.,.
CC(C)CCOc1ccc(Cl)cc1CN1CCOCC1,/,.,.,.,/,313.2
CC(C)NC(=O)N(C)C[C@H]1OCCCC[C@H](C)Oc2ccc(NS(=O)(=O)c3cn(C)cn3)cc2C(=O)N([C@H](C)CO)C[C@@H]1C,.,/,/,/,/,/
COc1ccc(OC)c(/C=N/N(C)c2ccccc2)c1,/,.,.,.,99,.
COc1ccccc1C(=O)Nc1ccc2c(c1)C(=O)N(C)C[C@@H](OC)[C@H](C)CN(CC1CC1)[C@H](C)CO2,.,/,/,/,/,/
